The full ranking holds about 16,000 sequences; the median of “rpm ratio (pull-down/input)” is about 0.5, and the highest 2% start at about 5.5. For the sample, the highest values were picked, then their nearest neighbours and some sequences at random.

For this assay, the target named is T1, MBP-FoxP3dN (Mus musculus, UniProt Q99JB6 188-423).
T1 sequence: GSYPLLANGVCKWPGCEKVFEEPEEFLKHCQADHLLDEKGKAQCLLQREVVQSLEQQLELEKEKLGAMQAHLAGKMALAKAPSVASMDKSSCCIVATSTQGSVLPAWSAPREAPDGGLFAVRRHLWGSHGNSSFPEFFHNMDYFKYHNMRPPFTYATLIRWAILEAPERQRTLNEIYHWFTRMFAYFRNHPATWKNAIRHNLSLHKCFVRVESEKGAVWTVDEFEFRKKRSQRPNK
As to the kind of experiment: PD-seq (MBP pull-down with sequencing); 20 mM Tris-HCl pH 7.5, 100 mM NaCl, 1.5 mM MgCl2, 0.4 uM protein, 0.1 uM dsDNA library, 30 min, room temperature, amylose pull-down; high values mean tight binding. Conditions: protein: recombinant; tags: His6-MBP; chain copies: 2; dsDNA, one strand shown. The essentials: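 A degenerate double-stranded DNA library, filled in with Klenow, was added at 0.1 µM to 0.4 µM His6-MBP-tagged mouse FoxP3 or FoxP1 fragment lacking the N-terminus, expressed in E. coli. Incubation lasted 30 min at room temperature in Tris pH 7.5 buffer with NaCl and MgCl2, after which complexes were collected on amylose resin, washed three times, digested with proteinase K to free the DNA, barcoded by PCR and sequenced by Illumina. Binding is the pooled-replicate reads-per-million enrichment of pull-down over input.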
For “GATGATTGTTCTCCCAGCTGATGAATTGGTGTGGTCGAGTAAACAAATTTTCCTAATCTTTCTGTTCAAGCGCCATCTAC”, the binding signal was 1.32 RPM ratio (pull-down/input).
The value for “GATGATTGTTCTCCCAGCTGATGAATTAATAGAGTCGAGTAAACAAATTTTCCTAATCTTTCTGTTCAAGCGCCATCTAC” was 0.294 RPM ratio (pull-down/input); that for “GATGATTGTTCTCCCAGCTGATGAATTGAATGACTCGAGTAAACAAATTTTCCTAATCTTTCTGTTCAAGCGCCATCTAC” was 0.545 RPM ratio (pull-down/input).
The value for “GATGATTGTTCTCCCAGCTGATGAATTTGCATCATCGAGTAAACAAATTTTCCTAATCTTTCTGTTCAAGCGCCATCTAC” was 6.33 RPM ratio (pull-down/input).
The value for “GATGATTGTTCTCCCAGCTGATGAATTATGAAACTCGAGTAAACAAATTTTCCTAATCTTTCTGTTCAAGCGCCATCTAC” was 0.828 RPM ratio (pull-down/input).
As for “GATGATTGTTCTCCCAGCTGATGAATTTCTGCACTCGAGTAAACAAATTTTCCTAATCTTTCTGTTCAAGCGCCATCTAC”, the binding signal was 0.475 RPM ratio (pull-down/input).
For “GATGATTGTTCTCCCAGCTGATGAATTGCTAAAATCGAGTAAACAAATTTTCCTAATCTTTCTGTTCAAGCGCCATCTAC”, the binding signal was 0.394 RPM ratio (pull-down/input).
Consider “GATGATTGTTCTCCCAGCTGATGAATTTCGCATTTCGAGTAAACAAATTTTCCTAATCTTTCTGTTCAAGCGCCATCTAC”, for which the binding signal is 6.94 RPM ratio (pull-down/input).
Take “GATGATTGTTCTCCCAGCTGATGAATTCCATTCGTCGAGTAAACAAATTTTCCTAATCTTTCTGTTCAAGCGCCATCTAC”: the binding signal is 0.494 RPM ratio (pull-down/input).
The figure for “GATGATTGTTCTCCCAGCTGATGAATTTTTTGGCTCGAGTAAACAAATTTTCCTAATCTTTCTGTTCAAGCGCCATCTAC” is 0.204 RPM ratio (pull-down/input).
The value for “GATGATTGTTCTCCCAGCTGATGAATTCGACAGGTCGAGTAAACAAATTTTCCTAATCTTTCTGTTCAAGCGCCATCTAC” was 0.284 RPM ratio (pull-down/input).
The figure for “GATGATTGTTCTCCCAGCTGATGAATTGCGCCATTCGAGTAAACAAATTTTCCTAATCTTTCTGTTCAAGCGCCATCTAC” is 6.51 RPM ratio (pull-down/input); for “GATGATTGTTCTCCCAGCTGATGAATTATTGTGTTCGAGTAAACAAATTTTCCTAATCTTTCTGTTCAAGCGCCATCTAC” it is 2.16 RPM ratio (pull-down/input).
Turning to “GATGATTGTTCTCCCAGCTGATGAATTTTGTGTATCGAGTAAACAAATTTTCCTAATCTTTCTGTTCAAGCGCCATCTAC”, the binding signal is 6.55 RPM ratio (pull-down/input).
On to “GATGATTGTTCTCCCAGCTGATGAATTGTTAGGCTCGAGTAAACAAATTTTCCTAATCTTTCTGTTCAAGCGCCATCTAC”, for which the binding signal was 0.88 RPM ratio (pull-down/input).
The figure for “GATGATTGTTCTCCCAGCTGATGAATTTATTTGGTCGAGTAAACAAATTTTCCTAATCTTTCTGTTCAAGCGCCATCTAC” is 6.15 RPM ratio (pull-down/input); for “GATGATTGTTCTCCCAGCTGATGAATTTGCGTGTTCGAGTAAACAAATTTTCCTAATCTTTCTGTTCAAGCGCCATCTAC” it is 3.79 RPM ratio (pull-down/input); for “GATGATTGTTCTCCCAGCTGATGAATTGCTTTATTCGAGTAAACAAATTTTCCTAATCTTTCTGTTCAAGCGCCATCTAC” it is 1.09 RPM ratio (pull-down/input).
For “GATGATTGTTCTCCCAGCTGATGAATTGTTTGCCTCGAGTAAACAAATTTTCCTAATCTTTCTGTTCAAGCGCCATCTAC”, the binding signal was 5.67 RPM ratio (pull-down/input).
As to “GATGATTGTTCTCCCAGCTGATGAATTGTCATTTTCGAGTAAACAAATTTTCCTAATCTTTCTGTTCAAGCGCCATCTAC”, the binding signal was 0.999 RPM ratio (pull-down/input).
For “GATGATTGTTCTCCCAGCTGATGAATTTCGGGCCTCGAGTAAACAAATTTTCCTAATCTTTCTGTTCAAGCGCCATCTAC”, the binding signal was 0.404 RPM ratio (pull-down/input).
In the case of “GATGATTGTTCTCCCAGCTGATGAATTGCATTTTTCGAGTAAACAAATTTTCCTAATCTTTCTGTTCAAGCGCCATCTAC”, the binding signal is 3.02 RPM ratio (pull-down/input).
The figure for “GATGATTGTTCTCCCAGCTGATGAATTACTCCACTCGAGTAAACAAATTTTCCTAATCTTTCTGTTCAAGCGCCATCTAC” is 0.339 RPM ratio (pull-down/input).
The figure for “GATGATTGTTCTCCCAGCTGATGAATTAAGACGGTCGAGTAAACAAATTTTCCTAATCTTTCTGTTCAAGCGCCATCTAC” is 0.236 RPM ratio (pull-down/input).
As for “GATGATTGTTCTCCCAGCTGATGAATTATTTATGTCGAGTAAACAAATTTTCCTAATCTTTCTGTTCAAGCGCCATCTAC”, the binding signal was 2.12 RPM ratio (pull-down/input).
The value for “GATGATTGTTCTCCCAGCTGATGAATTCGCCATTTCGAGTAAACAAATTTTCCTAATCTTTCTGTTCAAGCGCCATCTAC” was 1.75 RPM ratio (pull-down/input); that for “GATGATTGTTCTCCCAGCTGATGAATTTCTTTATTCGAGTAAACAAATTTTCCTAATCTTTCTGTTCAAGCGCCATCTAC” was 1.53 RPM ratio (pull-down/input).
With “GATGATTGTTCTCCCAGCTGATGAATTGCTGTTTTCGAGTAAACAAATTTTCCTAATCTTTCTGTTCAAGCGCCATCTAC”, the binding signal is 2.65 RPM ratio (pull-down/input).
The figure for “GATGATTGTTCTCCCAGCTGATGAATTCTTCTCATCGAGTAAACAAATTTTCCTAATCTTTCTGTTCAAGCGCCATCTAC” is 0.242 RPM ratio (pull-down/input).
The value for “GATGATTGTTCTCCCAGCTGATGAATTGTTTACATCGAGTAAACAAATTTTCCTAATCTTTCTGTTCAAGCGCCATCTAC” was 8.09 RPM ratio (pull-down/input); that for “GATGATTGTTCTCCCAGCTGATGAATTACGCAACTCGAGTAAACAAATTTTCCTAATCTTTCTGTTCAAGCGCCATCTAC” was 6.03 RPM ratio (pull-down/input); that for “GATGATTGTTCTCCCAGCTGATGAATTGTGTTTCTCGAGTAAACAAATTTTCCTAATCTTTCTGTTCAAGCGCCATCTAC” was 4.32 RPM ratio (pull-down/input).
